Results filed as inconclusive are left out. Unmarked numbers belong to inactive results. The source made the active and inactive calls. Calls come from the whole dose curve.
molecular target: Peroxisome proliferator-activated receptor delta (Homo sapiens) (UniProt Q03181); assay: qHTS assay for small molecule agonists of peroxisome proliferator-activated receptor delta signaling (AID 588534); details: HEK293T PPARdelta-UAS-bla, beta-lactamase ratio, 18 h; series mostly up to 76.7 µM; activation: at the top concentration;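 note: 0% = DMSO basal wells and 100% = positive control agonist at 10 µM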
Procedure, shortened: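 Agonist-mode beta-lactamase reporter readout (CCF4 dye, 2 h at RT) after 18 h at 37 °C exposure to a titration; Hill-equation fitting gave EC50 and maximal response.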

Peroxisome proliferator-activated receptor delta (Homo sapiens), sequence (Q03181 whole entry, looked up): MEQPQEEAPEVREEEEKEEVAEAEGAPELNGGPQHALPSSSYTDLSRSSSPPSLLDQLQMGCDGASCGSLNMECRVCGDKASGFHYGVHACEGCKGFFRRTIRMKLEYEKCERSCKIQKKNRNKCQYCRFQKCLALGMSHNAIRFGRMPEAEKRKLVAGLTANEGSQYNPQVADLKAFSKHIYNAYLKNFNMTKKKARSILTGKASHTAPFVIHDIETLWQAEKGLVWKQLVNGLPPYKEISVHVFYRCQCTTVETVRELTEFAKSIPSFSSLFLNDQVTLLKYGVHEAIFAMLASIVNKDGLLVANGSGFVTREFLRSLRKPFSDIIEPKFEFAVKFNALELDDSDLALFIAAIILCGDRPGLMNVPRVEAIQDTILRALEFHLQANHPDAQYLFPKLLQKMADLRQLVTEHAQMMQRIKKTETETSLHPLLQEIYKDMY

Row | SMILES | activation | outcome
1 | Oc1cc2c(cc1O)[C@H]1c3ccc(O)c(O)c3OC[C@@]1(O)C2 | -4.97% | –
2 | CC1=CC(=O)NS(=O)(=O)O1 | – | inactive
3 | O=C(O)CNC(=O)c1ccc([N+](=O)[O-])cc1 | -0.404% | –
4 | C[Si]1(C)O[Si](C)(C)O[Si](C)(C)O[Si](C)(C)O[Si](C)(C)O1 | 1.92% | –
5 | C=CC(C)(O)CCCC(C)CCCC(C)CCCC(C)C (stereo not drawn) | 15.6% | –
6 | CCN(CC)c1cccc(O)c1 | 15.1% | –
7 | O=[N+]([O-])c1cccc(C(F)(F)F)c1 | 2.45% | –
8 | COC(OC)(C(=O)c1ccccc1)c1ccccc1 | 7.67% | –
